# Results filed as inconclusive are left out. Where a call stands in place of a potency, no number is given. Active and inactive are the calls of the source. Unless noted, calls come from the whole dose curve; as a rule, active = well fitted curve in the direction sought with a large enough effect in the repeat runs; inconclusive = weak or mixed curves; inactive = no such curve, though single readings can be large; an effect the other way counts as inactive or inconclusive.
# Key:
# [1] = molecular target: Aryl hydrocarbon receptor (Homo sapiens) (UniProt P35869); assay: qHTS assay to identify small molecule that activate the aryl hydrocarbon receptor (AhR) signaling pathway (AID 743085); note: nearly all actives have a fitted effect of over 15% in size; note: potency is the fitted concentration of half-maximal effect;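 for activation: HG2L7.5c1 human HepG2 liver cells with stably integrated DRE-driven firefly reporter; series mostly up to about 70 µM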
# How it was run: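 Compounds were tested in HepG2 hepatocellular carcinoma cells harbouring a stably integrated luciferase gene under control of 20 DREs. Increased reporter signal after 24 h treatment at 37C was taken as AhR activation.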
# [2] = qHTS assay for small molecule activators of the heat shock response signaling pathway - cell viability counter screen (AID 743209); note: nearly all actives have a fitted effect of over 50% in size; note: potency is the fitted concentration of half-maximal effect
# How it was run: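 Viability of HSE-bla HeLa cells is measured with CellTiter-Glo in the wells already used for the reporter read. Compound exposure lasts 5 h at 37 C, and luminescence is read after 30 min at room temperature.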
# [3] = qHTS assay for small molecule agonists of the antioxidant response element (ARE) signaling pathway - cell viability counter screen (AID 743203; calls by dose curve; note: nearly all actives have a fitted effect of over 55% in size; note: potency is the fitted concentration of half-maximal effect)
# How it was run: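 Viability counter screen: stably transfected ARE-bla HepG2 line, 16 hrs compound exposure at 37C/5% CO2, ATP-based CellTiter-Glo luminescence measured in the reporter wells.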
# [4] = qHTS assay to identify small molecule that activate the aryl hydrocarbon receptor (AhR) signaling pathway - cell viability counter screen (AID 743086); note: nearly all actives have a fitted effect of over 45% in size; note: potency is the fitted concentration of half-maximal effect
# How it was run: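 Cytotoxicity counter screen: CellTiter-Fluor signal (30 min, 37 C) in 4000 HepG2 cells/well carrying the DRE-luciferase reporter, following 24 h compound exposure at 37 C.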
# [5] = qHTS assay to identify small molecule antagonists of the peroxisome proliferator-activated receptor gamma (PPARg) signaling pathway - cell viability counter screen (AID 743194); note: nearly all actives have a fitted effect of over 55% in size; note: potency is the fitted concentration of half-maximal effect
# How it was run: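 Viability was measured as CellTiter-Glo luminescence in GeneBLAzer PPARg UAS-bla HEK293H cells. These cells had been exposed 17 h at 37 C to compounds together with rosiglitazone at 50 nM final, with the beta-lactamase readout taken in the same wells.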
# [6] = qHTS assay for small molecule activators of the heat shock response signaling pathway (AID 743210; active = well fitted activation curve with a large enough effect in the signal ratio in the repeat runs, with a control signal flat, not every such curve was filed as active; the % refers to the signal ratio;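 note: HeLa cells with beta-lactamase reporter driven by heat shock elements; series mostly up to about 63 µM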)
# How it was run: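 Fluorescence from a cleaved B/G FRET substrate (2.5 h, room temp) reports HSE-driven beta-lactamase in HeLa cells treated 5 h at 37 C with DMSO-dissolved compounds.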
# [7] = molecular target: Peroxisome proliferator-activated receptor gamma (Homo sapiens) (UniProt P37231); assay: qHTS assay to identify small molecule agonists of the peroxisome proliferator-activated receptor gamma (PPARg) signaling pathway (AID 743094; active = well fitted activation curve with a large enough effect in the signal ratio in the repeat runs, not every such curve was filed as active; the % refers to the signal ratio; note: potency is the fitted concentration of half-maximal effect)
# How it was run: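 Reporter activation was scored by fluorescence of cleaved LiveBLAzer B/G substrate (1 h, room temperature) in PPARg-bla HEK293H cells previously treated 17 h at 37C with DMSO-dissolved compounds.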
# [8] = qHTS assay to identify aromatase inhibitors - cell viability counter screen (AID 743084);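 note: cells stimulated with testosterone during compound exposure; potency is the fitted concentration of half-maximal effect; nearly all actives have a fitted effect of over 55% in size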
# [9] = qHTS assay for small molecule agonists of the antioxidant response element (ARE) signaling pathway (AID 743202; active = well fitted activation curve with a large enough effect in the signal ratio in the repeat runs, not every such curve was filed as active; the % refers to the signal ratio)
# How it was run: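 Beta-lactamase reporter activity, read as fluorescence intensity, reflects ARE/Nrf2 pathway induction in HepG2 cells after 16 h compound exposure at 37 C; substrate loading was 2 h at room temperature.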
# Sequence of Peroxisome proliferator-activated receptor gamma (Homo sapiens) (P37231 whole entry, looked up): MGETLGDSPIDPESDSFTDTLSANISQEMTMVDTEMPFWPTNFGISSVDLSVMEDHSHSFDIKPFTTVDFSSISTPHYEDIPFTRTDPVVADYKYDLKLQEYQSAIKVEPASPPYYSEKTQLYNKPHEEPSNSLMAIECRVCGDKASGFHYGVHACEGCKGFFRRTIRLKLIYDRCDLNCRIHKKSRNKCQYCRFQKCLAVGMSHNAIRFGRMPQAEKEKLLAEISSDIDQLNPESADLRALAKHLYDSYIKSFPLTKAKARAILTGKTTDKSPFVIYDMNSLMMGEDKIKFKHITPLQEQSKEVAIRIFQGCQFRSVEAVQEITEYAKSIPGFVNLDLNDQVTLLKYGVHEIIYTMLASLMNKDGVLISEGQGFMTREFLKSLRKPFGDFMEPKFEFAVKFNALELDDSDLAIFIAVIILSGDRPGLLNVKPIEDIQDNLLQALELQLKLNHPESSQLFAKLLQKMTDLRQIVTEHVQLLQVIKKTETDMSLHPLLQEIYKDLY
# Sequence of Aryl hydrocarbon receptor (Homo sapiens) (P35869 whole entry, looked up): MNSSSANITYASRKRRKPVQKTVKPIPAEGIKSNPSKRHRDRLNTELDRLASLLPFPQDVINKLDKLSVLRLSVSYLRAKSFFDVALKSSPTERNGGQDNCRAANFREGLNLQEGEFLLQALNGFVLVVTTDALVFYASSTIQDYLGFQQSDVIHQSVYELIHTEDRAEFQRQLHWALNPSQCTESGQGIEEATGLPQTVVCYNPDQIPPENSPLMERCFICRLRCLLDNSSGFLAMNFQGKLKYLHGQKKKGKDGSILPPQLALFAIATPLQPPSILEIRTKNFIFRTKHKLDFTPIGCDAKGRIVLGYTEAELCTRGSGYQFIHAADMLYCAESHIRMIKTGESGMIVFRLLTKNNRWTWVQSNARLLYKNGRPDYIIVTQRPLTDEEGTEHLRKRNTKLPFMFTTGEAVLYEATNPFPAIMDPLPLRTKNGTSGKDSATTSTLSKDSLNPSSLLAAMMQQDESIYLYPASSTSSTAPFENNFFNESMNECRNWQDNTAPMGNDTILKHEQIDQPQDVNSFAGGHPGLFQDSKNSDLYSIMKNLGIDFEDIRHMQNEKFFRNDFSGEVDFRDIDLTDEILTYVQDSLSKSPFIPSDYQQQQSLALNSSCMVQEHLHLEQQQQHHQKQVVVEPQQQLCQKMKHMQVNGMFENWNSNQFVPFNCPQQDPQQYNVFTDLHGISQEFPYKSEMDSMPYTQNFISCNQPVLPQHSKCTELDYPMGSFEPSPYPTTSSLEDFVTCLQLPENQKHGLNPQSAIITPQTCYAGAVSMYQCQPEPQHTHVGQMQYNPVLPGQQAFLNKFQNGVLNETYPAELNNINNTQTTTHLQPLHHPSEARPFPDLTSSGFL
structure (smiles),measurement,setting,value
CC1=C(/C=C/C(C)=C/C=C/C(C)=C\C(=O)O)C(C)(C)CCC1,Potency,[1],inactive
same,Potency,[2],55.1 µM (active)
O=C1OC(O)C(C(Cl)Cl)=C1Cl (configuration not stated),Potency,[1],inactive
same,Potency,[3],inactive
O=C1c2ccccc2-c2n[nH]c3cccc1c23,Potency,[1],29.8 µM (active)
CC(Cc1ccc(O)c(O)c1)C(C)Cc1ccc(O)c(O)c1 (configuration not stated),Potency,[1],inactive
same,Potency,[3],61.1 µM (active)
same,Potency,[2],inactive
Cc1ccc2nc(-c3ccc(N)cc3)sc2c1S(=O)(=O)O,Potency,[1],4.26 µM (active)
same,Potency,[4],inactive
same,Potency,[5],inactive
same,Potency,[3],inactive
same,Potency,[2],inactive
CCCCCCCC[N+](C)(C)CCCCCCCC,Potency,[1],inactive
same,Potency,[4],inactive
CN1CCN(CCCN2c3ccccc3Sc3ccc(Cl)cc32)CC1,Potency,[1],9.44 µM (active)
same,Potency,[3],29.8 µM (active)
same,Potency,[2],inactive
same,outcome,[6],inactive
CN1CCN(c2ccccc2/C=C2\SCCN(c3ccc(Cl)c(Cl)c3)C2=O)CC1,Potency,[1],inactive
same,Potency,[5],49 µM (active)
same,Potency,[3],24.3 µM (active)
same,Potency,[2],54.9 µM (active)
CN[C@H]1CC[C@@H](c2ccc(Cl)c(Cl)c2)c2ccc(S(N)(=O)=O)cc21,Potency,[1],inactive
same,Potency,[4],61.1 µM (active)
same,Potency,[5],49 µM (active)
same,Potency,[3],24.3 µM (active)
same,Potency,[2],inactive
same,outcome,[6],inactive
CN1[C@@H](CC(=O)c2ccccc2)CCC[C@H]1C[C@H](O)c1ccccc1,Potency,[1],inactive
same,Potency,[4],inactive
same,Potency,[7],inactive
O=C(CCCCCCCCc1cccnc1)N1CCC(C=C(c2ccccc2)c2ccccc2)CC1,Potency,[1],inactive
same,Potency,[4],inactive
same,Potency,[5],19.5 µM (active)
same,Potency,[3],15.4 µM (active)
same,Potency,[2],inactive
CCN(CC)C(=O)c1cccnc1,Potency,[4],inactive
CCCCCCCC1CCC(=O)O1 (configuration not stated),Potency,[1],inactive
CN1CC[C@H](c2c(O)cc(O)c3c(=O)cc(-c4ccccc4Cl)oc23)[C@H](O)C1,Potency,[5],inactive
same,Potency,[3],inactive
same,outcome,[6],inactive
CCCCCCCCOC(=O)c1cc(O)c(O)c(O)c1,Potency,[8],54.5 µM (active)
same,Potency,[5],34.7 µM (active)
same,Potency,[3],54.5 µM (active)
COc1cc(NS(C)(=O)=O)ccc1Nc1c2ccccc2nc2ccccc12,Potency,[7],21.3 µM (active)
O=C1CCCCCCCCCCCCCC1,Potency,[4],inactive
same,Potency,[5],inactive
same,Potency,[9],inactive
same,Potency,[3],inactive
same,outcome,[6],inactive
CCCn1c(=O)[nH]c(=O)c2[nH]cnc21,Potency,[4],inactive
O=C(Nc1ccccc1)c1cc(Cl)ccc1O,Potency,[1],3.06 µM (active)
same,Potency,[4],inactive
same,Potency,[5],6.92 µM (active)
COc1c(Br)cc(Br)c(C)c1Br,Potency,[4],inactive
same,Potency,[5],inactive
same,Potency,[9],inactive
same,Potency,[3],inactive
same,Potency,[2],inactive
same,outcome,[6],inactive
O=C(CCN1CCC(c2ccccc2)C1)c1ccc2c(c1)OCCO2 (configuration not stated),Potency,[1],inactive
same,Potency,[4],inactive
same,Potency,[7],inactive
same,Potency,[5],inactive
same,Potency,[3],inactive
same,Potency,[2],13.3 µM (active)
NCCCC(=O)O,Potency,[1],inactive
same,Potency,[4],inactive
same,Potency,[7],inactive
COc1cccc(-c2ccc(/C=C\CN3CCCCCC3)cc2Cl)c1,Potency,[1],inactive
same,Potency,[7],inactive
same,Potency,[5],43.4 µM (active)
same,Potency,[3],54.2 µM (active)
CC(=O)Nc1ccc(OC(C)=O)cc1,Potency,[4],inactive
Clc1nc(C(Cl)(Cl)Cl)c(Cl)c(Cl)c1Cl,Potency,[1],61.1 µM (active)
same,Potency,[4],inactive
same,Potency,[5],38.9 µM (active)
same,Potency,[3],30.6 µM (active)
same,Potency,[2],17.4 µM (active)
CC(O)(c1ccc(Cl)cc1)c1ccc(Cl)cc1,Potency,[1],inactive
same,Potency,[4],inactive
same,Potency,[5],inactive
same,Potency,[2],inactive
same,outcome,[6],inactive
COc1cc2c(c(OC)c1OC)-c1c(cc3c(c1OC)OCO3)C[C@@H](C)[C@](C)(O)C2,Potency,[4],29.8 µM (active)
same,Potency,[7],inactive
CCN(CC)C(=O)[C@]1(c2ccccc2)C[C@@H]1CN,Potency,[4],inactive
CCCCCCCCCCCC[n+]1ccc2ccccc2c1,Potency,[1],inactive
Cc1cc(CC(C)CC(C)(C)C)n(O)c(=O)c1 (configuration not stated) (tested in a mixture with another compound),Potency,[1],inactive
same,Potency,[4],inactive
same,Potency,[7],inactive

# Reference: PubChem BioAssay (Tox21)
